Experimental data taken from PubChem BioAssay (EPA / NIEHS).
Active and inactive are the calls of the source. Rule for the calls: active = hit-call score of the fitted dose curve at least 0.9, where 1 is the maximum; inactive = score below 0.9.

Target: Cellular tumor antigen p53 (Homo sapiens) (UniProt P04637)
Test: ATG_p53_CIS: Attagene CIS-FACTORIAL HepG2 Assay for human p53 Transcription Factor (AID 2282994)
Conditions: HepG2 p53 cis-element reporter, Attagene mRNA; actives raise or lower the signal
Experimental: ATG_CIS is a cell-based, multiplexed-readout assay that uses HepG2, a human liver cell line, with measurements taken at 24 hours after chemical dosing in a 24-well plate.ATG_p53_CIS is one of 52 assay component(s) measured or calculated from the ATG_CIS assay. It is designed to make measurements of mRNA induction, a form of inducible reporter, as detected with fluorescence intensity signals by Reverse transcription polymerase chain reaction (RT-PCR) and Capillary electrophoresis technology.Data from the assay component ATG_p53_CIS was analyzed into 1 assay endpoint. This assay endpoint, ATG_p53_CIS, was analyzed with bidirectional fitting relative to DMSO as the negative control and baseline of activity. Using a type of inducible reporter, measures of mRNA for gain or loss-of-signal activity can be used to understand the reporter gene at the transcription factor-level as they relate to the gene TP53. Furthermore, this assay endpoint can be referred to as a primary readout, because this assay has produced multiple assay endpoints where this one serves a reporter gene function. To generalize the intended target to other relatable targets, this assay endpoint is annotated to the dna binding intended target family, where the subfamily is tumor suppressor.
Human liver HepG2 cells are transiently transfected with multiple reporter transcription units (MRTUs) in 6-well plates using FuGene 6 reagent (Roche; 3 ml FuGene/1 mg DNA). The MRTU constructs are regulated by a cis-regulating element (promoter). […] A major difference between the CIS and TRANS system is that in CIS activities of endogenous TFs are measured, whereas the TRANS assay evaluates changes in activities of exogenous, chimeric NR-Gal4 proteins. […] At the end of 24 hour incubation, total RNA was isolated using TriZol reagent (Invitrogen). The isolated RNA is then reverse-transcribed using oligo(dT) primer and Mo-MLV reverse transcriptase (Invitrogen) with DNAse I (Ambion) treatment for 30 min. The one-tenth of the produced cDNA was amplified by PCR using Taq DNA polymerase (Invitrogen) and two reporter sequence-specific primers. The PCR products were fluorescently labeled by primer extension with 6-arboxyfluorescein (6-FAM) 5'-labeled reporter sequence-specific primer (2 min at 95 C, 20 s at 68 C and 10 min at 72 C) and these products were digested with 5U of HpaI (New England Biolabs) for 2h at 37 C. The fragments were purified using Qiaquick PCR columns (Qiagen), analyzed on an ABI 3130xL genetic analyzer (Applied Biosystems) with peak positions identified by using a set of X-rhodamine (ROX)-labeled MapMarker1000 molecular weight standards (BioVentures). The raw capillary electrophoresis data was processed using Attagraph software (Attagene).

Sequence of Cellular tumor antigen p53 (Homo sapiens) (P04637 whole entry, looked up): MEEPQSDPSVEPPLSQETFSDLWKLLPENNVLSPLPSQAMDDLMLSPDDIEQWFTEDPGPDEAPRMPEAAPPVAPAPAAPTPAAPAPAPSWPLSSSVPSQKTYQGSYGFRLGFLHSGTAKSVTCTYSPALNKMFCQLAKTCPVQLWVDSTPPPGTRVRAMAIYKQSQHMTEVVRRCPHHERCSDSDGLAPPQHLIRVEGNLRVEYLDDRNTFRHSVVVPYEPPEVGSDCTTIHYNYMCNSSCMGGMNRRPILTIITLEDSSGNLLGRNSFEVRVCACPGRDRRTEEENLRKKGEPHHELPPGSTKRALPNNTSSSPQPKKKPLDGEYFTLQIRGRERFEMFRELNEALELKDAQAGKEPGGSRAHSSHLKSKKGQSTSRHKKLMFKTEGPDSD

SMILES | outcome | AC50
CC(CCC(=O)O)(c1ccc(O)cc1)c1ccc(O)cc1 | inactive | –
CC(c1cc(C(C)(C)C)cc(C(C)(C)C)c1O)c1cc(C(C)(C)C)cc(C(C)(C)C)c1O | inactive | –
C=C(C)[C@@H]1CC=C(C)CC1 | inactive | –
C1CNCCN1 | inactive | –
c1ccc(Nc2cccc3ccccc23)cc1 | – | 57.1 µM (active)
CC1=NN(c2ccc(S(=O)(=O)O)cc2)C(=O)C1N=Nc1ccccc1 (stereo not given) | inactive | –
C=CC(=O)O[C@H]1C[C@@H]2CC[C@@]1(C)C2(C)C | inactive | –
O=C(O)C(F)(F)C(F)(F)C(F)(F)C(F)(F)C(=O)O | inactive | –
CCOC(=O)c1ccccc1C | inactive | –
CCC(C)(O)CCCC(C)C (stereo not given) | inactive | –
CCOC(=O)C1=NN(c2ccc(Cl)cc2Cl)C(C)(C(=O)OCC)C1 (stereo not given) | inactive | –
CCCC1CCCC(=O)O1 (stereo not given) | inactive | –
COc1nccnc1CC(C)C | inactive | –
CCC1COC(=O)O1 (stereo not given) | inactive | –
N#Cc1ccc(C2CCCc3cncn32)cc1 (stereo not given) | inactive | –
Nc1ccc(C(=O)O)cc1 | inactive | –
CC(C)(C)NC(=O)[C@H]1CC[C@H]2[C@@H]3CC[C@H]4NC(=O)C=C[C@]4(C)[C@H]3CC[C@]12C | – | 38.7 µM (active)
CCCCCCCC(=O)OCC | inactive | –
COc1ccc(-c2coc3cc(O)cc(O)c3c2=O)cc1 | – | 159 µM (active)
CCCCC1C(=O)N(c2ccccc2)N(c2ccccc2)C1=O | inactive | –

SMILES | outcome | AC50
CC1(C)[C@@H]2CC[C@@]1(C)C(=O)C2 | inactive | –
CCCCCCCCCCCCC | inactive | –
C=CCNCC=C | inactive | –
Nc1ncnc2nc[nH]c12 | inactive | –
CCCCCCCCCCCCCC(=O)OC(C)C | inactive | –
COc1ccc(C(=O)/C(Br)=C\C(=O)O)cc1 | inactive | –
C=C1C[C@H]2[C@@H]3C=C(C)C4=CC(=O)CC[C@]4(C)[C@H]3CC[C@]2(C)[C@@]1(OC(C)=O)C(C)=O | inactive | –
CCCCCCCC(=O)OCC(COC(=O)CCCCCCC)OC(=O)CCCCCCC | inactive | –
CC(=O)OC/C=C(/C)CCC=C(C)C | inactive | –
C=CCCCCCCCCC=O | inactive | –
CCc1cccc(C)c1N | inactive | –
CCCCCCOc1ccc(N)cc1 | inactive | –
c1ccc2cnccc2c1 | inactive | –
CC(=O)C(C)C | inactive | –
C=C(C)C(=O)OCCCCCCCCCCCC | inactive | –
Oc1ccc(-c2ccccc2)c(Cl)c1 | inactive | –
O=C(OCCc1ccccc1)c1ccccc1 | inactive | –
CCc1cccc(C)c1N(C(=O)CS(=O)(=O)O)C(C)COC (stereo not given) | inactive | –
CC1=C(O)C(=O)C(C)O1 (stereo not given) | inactive | –
N#CC1(N)CCCCC1 | inactive | –
